Experimental data published in the supplement of paper PMC9262897, “Low-cost anti-mycobacterial drug discovery using engineered E. coli” (Nature Communications, 2022).
Where a name gives a salt, the structure may show the parent alone. ± gives the standard deviation of the averaged measurements.

Assays:
Experiment in all cases: growth (OD600 after 10 h); higher = more growth (less inhibition)
[1] = test system: E. coli TESEC Alr+ wild-type control; conditions: compound 0.1 mM; raw OD600 reference: median of DMSO wells 0.241, cell-free background 0.041
Procedure: (§1)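 TESEC Mtb Alr E. coli, or the Alr+ wild-type control, in 384-well plates with Prestwick library compounds at 0.1 mM and 1% DMSO, across arabinose induction levels of 1E3 to 1E7 nM. Growth is read as OD600 after 10 h at 37 °C in triplicate biological replicates.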

E. coli TESEC Mtb Alr [2] = conditions: compound 0.1 mM
Procedure: as §1

E. coli TESEC Mtb Asd = conditions: compound 0.1 mM
Procedure: (§2)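 TESEC E. coli strains in which the native enzyme is deleted and replaced by arabinose-inducible Mtb Asd, DapB, CysH or TrpD, each grown in its selective medium. Strains were screened against the Prestwick library at 0.1 mM and 1% DMSO in 384-well format at low and high arabinose induction. Growth is read as OD600 after 10 h in triplicate.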

[3] = test system: E. coli TESEC Alr+ wild-type control; conditions: compound 0.1 mM; raw OD600 reference: median of DMSO wells 0.49, cell-free background 0.052
Procedure: (§3)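 TESEC Mtb Alr E. coli (ΔaraC ΔtolC ΔentC Δalr ΔdadX, arabinose-inducible Mtb Alr) or the Alr+ wild-type control strain, grown in defined M9-fructose medium without D-alanine in 96-well plates with Prestwick library compounds at 0.1 mM and 1% DMSO. Low Alr induction is 0.1 µM arabinose and high induction is 10 mM arabinose.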

E. coli TESEC Mtb Alr [4] = conditions: compound 0.1 mM; remark: listed apart in the source
Procedure: as §3

E. coli TESEC Mtb DapB = conditions: compound 0.1 mM
Procedure: as §2

[5] = arabinose 1000 nM, raw OD600 reference: median of DMSO wells 0.294, cell-free background 0.041
[6] = arabinose 10000 nM, raw OD600 reference: median of DMSO wells 0.264, cell-free background 0.041
[7] = arabinose 100000 nM, raw OD600 reference: median of DMSO wells 0.201, cell-free background 0.041
[8] = arabinose 1000000 nM, raw OD600 reference: median of DMSO wells 0.193, cell-free background 0.041
[9] = arabinose 10000000 nM, raw OD600 reference: median of DMSO wells 0.146, cell-free background 0.041
[10] = arabinose induction (level): High, raw OD600 reference: median of DMSO wells 0.331, cell-free background 0.041
[11] = arabinose induction (level): Low, raw OD600 reference: median of DMSO wells 0.417, cell-free background 0.041
[12] = arabinose 100 nM, raw OD600 reference: median of DMSO wells 0.413, cell-free background 0.052
[13] = arabinose 10000000 nM, raw OD600 reference: median of DMSO wells […], cell-free background 0.052
[14] = arabinose induction (level): High, raw OD600 reference: median of DMSO wells […], cell-free background 0.041
[15] = arabinose induction (level): Low, raw OD600 reference: median of DMSO wells 0.227, cell-free background 0.041

Row | SMILES | growth [1] | growth (E. coli TESEC Mtb Alr [2]; [5]) | growth (E. coli TESEC Mtb Alr [2]; [6]) | growth (E. coli TESEC Mtb Alr [2]; [7]) | growth (E. coli TESEC Mtb Alr [2]; [8]) | growth (E. coli TESEC Mtb Alr [2]; [9]) | growth (E. coli TESEC Mtb Asd; [10]) | growth (E. coli TESEC Mtb Asd; [11]) | growth [3] | growth (E. coli TESEC Mtb Alr [4]; [12]) | growth (E. coli TESEC Mtb Alr [4]; [13]) | growth (E. coli TESEC Mtb DapB; [14]) | growth (E. coli TESEC Mtb DapB; [15])
1 | c1ccc(CC2=NCCN2)cc1 [Tolazoline hydrochloride] | 0.2459 ± 0.0022 | 0.301 ± 0.018 | 0.253 ± 0.0071 | 0.191 ± 0.0077 | 0.172 ± 0.0039 | 0.149 ± 0.0054 | 0.264 ± 0.08 | 0.435 ± 0.036 | 0.493 ± 0.064 | 0.413 ± 0.007 | 0.364 ± 0.012 | – | –
2 | CC(=O)OCC(=O)[C@@]1(O)CC[C@H]2[C@@H]3CCC4=CC(=O)CC[C@]4(C)[C@H]3[C@@H](O)C[C@@]21C [Cortisol acetate] | 0.234 ± 0.0044 | 0.297 ± 0.016 | 0.237 ± 0.0043 | 0.184 ± 0.018 | 0.151 ± 0.0056 | 0.141 ± 0.0061 | 0.366 ± 0.052 | 0.506 ± 0.028 | – | 0.399 ± 0.014 | 0.289 ± 0.011 | 0.213 ± 0.0036 | 0.206 ± 0.011
3 | COc1ccc(CN(CCN(C)C)c2ccccn2)cc1 [Pyrilamine maleate] | 0.2136 ± 0.002 | 0.269 ± 0.018 | 0.263 ± 0.0074 | 0.179 ± 0.008 | 0.154 ± 0.0054 | 0.135 ± 0.0052 | 0.206 ± 0.052 | 0.426 ± 0.034 | 0.528 ± 0.077 | 0.3958 ± 0.0033 | 0.321 ± 0.015 | – | –
4 | CN/C(=N\CCSCc1nc[nH]c1C)NC#N [Cimetidine] | 0.249 ± 0.0059 | 0.295 ± 0.023 | 0.252 ± 0.0057 | 0.216 ± 0.028 | 0.179 ± 0.00087 | 0.142 ± 0.0033 | 0.376 ± 0.1 | 0.376 ± 0.045 | 0.545 ± 0.0056 | 0.409 ± 0.0072 | 0.337 ± 0.019 | – | –
5 | CN(C)C(=O)C(CCN1CCC(O)(c2ccc(Cl)cc2)CC1)(c1ccccc1)c1ccccc1 [Loperamide hydrochloride] | 0.0426 ± 0.00061 | 0.0401 ± 0.00042 | 0.0402 ± 0.00044 | 0.0412 ± 0.00047 | 0.0404 ± 0.0001 | 0.04237 ± 0.00015 | 0.0486 ± 0.00055 | 0.0487 ± 0.00055 | 0.0784 ± 0.034 | 0.4189 ± 0.00099 | 0.0518 ± 0.00072 | – | –
6 | CC(=O)[C@@]12O[C@](C)(c3ccccc3)O[C@@H]1C[C@H]1[C@@H]3CCC4=CC(=O)CC[C@]4(C)[C@H]3CC[C@@]12C [Algestone acetophenide] | 0.232 ± 0.0045 | 0.323 ± 0.053 | 0.265 ± 0.029 | 0.173 ± 0.031 | 0.115 ± 0.0061 | 0.211 ± 0.0087 | 0.231 ± 0.0044 | 0.278 ± 0.038 | – | 0.413 ± 0.011 | 0.117 ± 0.013 | 0.15 ± 0.015 | 0.171 ± 0.0092
7 | O=C1c2cccc3c2[C@H](CCC3)CN1[C@@H]1CN2CCC1CC2 [Palonosetron hydrochloride] | 0.212 ± 0.017 | 0.281 ± 0.0041 | 0.263 ± 0.013 | 0.177 ± 0.01 | 0.165 ± 0.0085 | 0.151 ± 0.0037 | 0.267 ± 0.049 | 0.279 ± 0.045 | 0.601 ± 0.042 | 0.417 ± 0.011 | 0.307 ± 0.022 | – | –
8 | CC(N/C(=N\C#N)Nc1ccncc1)C(C)(C)C (configuration not stated) [Pinacidil] | 0.223 ± 0.015 | 0.274 ± 0.011 | 0.257 ± 0.0097 | 0.219 ± 0.0078 | 0.137 ± 0.0036 | 0.138 ± 0.0067 | 0.369 ± 0.037 | 0.412 ± 0.03 | 0.446 ± 0.031 | 0.405 ± 0.012 | 0.359 ± 0.036 | – | –
9 | OCCN1CCN(CCCN2c3ccccc3C=Cc3ccccc32)CC1 [Opipramol dihydrochloride] | 0.142 ± 0.003 | 0.271 ± 0.023 | 0.245 ± 0.0065 | 0.179 ± 0.0079 | 0.0873 ± 0.0083 | 0.137 ± 0.003 | 0.16 ± 0.019 | 0.276 ± 0.024 | 0.464 ± 0.013 | 0.407 ± 0.006 | 0.298 ± 0.0042 | – | –
10 | Cc1c(N(C)C)c(=O)n(-c2ccccc2)n1C [Amidopyrine] | 0.242 ± 0.0096 | 0.28 ± 0.016 | 0.2721 ± 0.0006 | 0.225 ± 0.02 | 0.184 ± 0.0082 | 0.138 ± 0.0025 | 0.373 ± 0.017 | 0.41 ± 0.042 | 0.462 ± 0.039 | 0.412 ± 0.0055 | 0.365 ± 0.037 | – | –
11 | CN(C)C/C=C(/c1ccc(Br)cc1)c1cccnc1 [Zimelidine dihydrochloride monohydrate] | 0.2066 ± 0.0016 | 0.261 ± 0.0081 | 0.255 ± 0.028 | 0.192 ± 0.028 | 0.153 ± 0.0035 | 0.134 ± 0.0035 | 0.237 ± 0.037 | 0.413 ± 0.022 | 0.445 ± 0.04 | 0.397 ± 0.01 | 0.303 ± 0.028 | – | –
12 | CCN(CC)CCOC(=O)C1(C2CCCCC2)CCCCC1 [Dicyclomine hydrochloride] | 0.137 ± 0.0054 | 0.115 ± 0.063 | 0.195 ± 0.0043 | 0.157 ± 0.016 | 0.06453 ± 0.00058 | 0.103 ± 0.0024 | 0.137 ± 0.014 | 0.21 ± 0.049 | 0.46 ± 0.008 | 0.393 ± 0.017 | 0.11 ± 0.003 | – | –
13 | C=CCOc1ccccc1OCC(O)CNC(C)C (configuration not stated) [Oxprenolol hydrochloride] | 0.2186 ± 0.001 | 0.281 ± 0.0082 | 0.271 ± 0.0046 | 0.1983 ± 0.00078 | 0.208 ± 0.023 | 0.141 ± 0.0071 | 0.332 ± 0.062 | 0.368 ± 0.013 | – | 0.414 ± 0.0042 | 0.357 ± 0.0083 | 0.204 ± 0.0052 | 0.225 ± 0.031
14 | CNCCC=C1c2ccccc2C=Cc2ccccc21 [Norcyclobenzaprine] | 0.182 ± 0.016 | 0.194 ± 0.022 | 0.254 ± 0.014 | 0.157 ± 0.0048 | 0.0991 ± 0.0027 | 0.111 ± 0.0032 | 0.204 ± 0.045 | 0.238 ± 0.036 | 0.514 ± 0.015 | 0.419 ± 0.011 | 0.212 ± 0.011 | – | –
15 | CC(C[N+](C)(C)C)OC(N)=O (configuration not stated) [Bethanechol chloride] | 0.24 ± 0.0039 | 0.283 ± 0.0042 | 0.28 ± 0.0036 | 0.195 ± 0.014 | 0.222 ± 0.021 | 0.139 ± 0.0046 | 0.373 ± 0.07 | 0.381 ± 0.028 | 0.603 ± 0.0074 | 0.438 ± 0.0061 | 0.349 ± 0.006 | – | –
16 | COc1cc(C(=O)OCCCN2CCCN(CCCOC(=O)c3cc(OC)c(OC)c(OC)c3)CC2)cc(OC)c1OC [Dilazep dihydrochloride] | 0.174 ± 0.0063 | 0.264 ± 0.034 | 0.291 ± 0.0076 | 0.18 ± 0.0077 | 0.118 ± 0.0022 | 0.154 ± 0.0029 | 0.232 ± 0.023 | 0.35 ± 0.051 | – | 0.417 ± 0.012 | 0.316 ± 0.029 | 0.171 ± 0.013 | 0.211 ± 0.034
17 | COc1ccc2[nH]c([S+]([O-])Cc3ncc(C)c(OC)c3C)nc2c1 (configuration not stated) [Omeprazole] | 0.19 ± 0.0022 | 0.232 ± 0.0033 | 0.2749 ± 0.0018 | 0.168 ± 0.011 | 0.122 ± 0.0034 | 0.131 ± 0.0049 | 0.298 ± 0.04 | 0.388 ± 0.025 | – | 0.399 ± 0.016 | 0.263 ± 0.018 | 0.167 ± 0.0081 | 0.1748 ± 0.0014
